A word on the inhibition: it is the drop in the measured response relative to a control, in per cent.

Results on three molecules are retold here after ChEMBL document CHEMBL1961873, “Compounds: GSK PKIS; Assays: Nanosyn kinase panel” (2012).

Experiment [1] concerns Epidermal growth factor receptor (Homo sapiens), P00533 [T790M]. Particulars: at 1 µM.
Experiment [2] relates to Epidermal growth factor receptor (Homo sapiens), P00533 [L858R,T790M]. To be noted: at 0.1 µM.
For experiment [3] the test system is unchanged. Particulars: at 1 µM.
The target of experiment [4] is Ephrin type-A receptor 2 (Homo sapiens) (UniProt P29317). To be noted: at 0.1 µM.
Experiment [5] has the same target. Particulars: at 1 µM.
The target in experiment [6] is T1, Ephrin type-A receptor 3 (Homo sapiens) (UniProt P29320).
T1 sequence (whole entry): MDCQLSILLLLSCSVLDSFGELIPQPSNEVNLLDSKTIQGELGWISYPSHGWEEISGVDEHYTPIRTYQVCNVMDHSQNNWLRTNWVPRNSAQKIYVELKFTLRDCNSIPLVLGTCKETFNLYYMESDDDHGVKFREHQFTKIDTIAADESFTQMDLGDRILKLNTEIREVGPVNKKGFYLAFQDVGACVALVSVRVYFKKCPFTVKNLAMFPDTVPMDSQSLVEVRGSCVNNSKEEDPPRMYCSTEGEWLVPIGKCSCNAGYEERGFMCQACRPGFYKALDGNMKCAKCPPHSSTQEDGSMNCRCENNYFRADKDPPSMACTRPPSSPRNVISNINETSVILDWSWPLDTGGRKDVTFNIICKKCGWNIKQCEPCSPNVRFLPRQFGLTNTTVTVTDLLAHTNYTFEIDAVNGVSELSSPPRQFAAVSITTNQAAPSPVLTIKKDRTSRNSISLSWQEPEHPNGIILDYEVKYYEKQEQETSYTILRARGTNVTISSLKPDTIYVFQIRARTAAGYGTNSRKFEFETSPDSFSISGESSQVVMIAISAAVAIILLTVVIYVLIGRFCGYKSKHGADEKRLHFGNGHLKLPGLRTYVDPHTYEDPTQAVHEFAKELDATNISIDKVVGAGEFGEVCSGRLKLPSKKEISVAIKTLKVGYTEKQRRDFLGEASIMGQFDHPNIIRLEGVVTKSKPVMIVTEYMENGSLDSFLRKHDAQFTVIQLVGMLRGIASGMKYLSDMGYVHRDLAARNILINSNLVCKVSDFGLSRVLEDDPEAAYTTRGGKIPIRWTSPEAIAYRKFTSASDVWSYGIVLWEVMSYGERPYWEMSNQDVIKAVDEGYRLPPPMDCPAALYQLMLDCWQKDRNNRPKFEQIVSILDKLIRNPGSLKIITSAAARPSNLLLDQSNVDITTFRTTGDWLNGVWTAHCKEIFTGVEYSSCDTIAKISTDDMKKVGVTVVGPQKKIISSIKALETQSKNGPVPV
Particulars: at 0.1 µM.

Experiment [7] has as its target T1, Ephrin type-A receptor 3 (Homo sapiens). Particulars: at 1 µM.
In experiment [8] the target is Ephrin type-A receptor 4 (Homo sapiens) (UniProt P54764). To be noted: at 0.1 µM.
For experiment [9] the target is unchanged. To be noted: at 1 µM.
Experiment [10] addresses T2, Ephrin type-B receptor 2 (Homo sapiens) (UniProt P29323).
T2 sequence (whole entry): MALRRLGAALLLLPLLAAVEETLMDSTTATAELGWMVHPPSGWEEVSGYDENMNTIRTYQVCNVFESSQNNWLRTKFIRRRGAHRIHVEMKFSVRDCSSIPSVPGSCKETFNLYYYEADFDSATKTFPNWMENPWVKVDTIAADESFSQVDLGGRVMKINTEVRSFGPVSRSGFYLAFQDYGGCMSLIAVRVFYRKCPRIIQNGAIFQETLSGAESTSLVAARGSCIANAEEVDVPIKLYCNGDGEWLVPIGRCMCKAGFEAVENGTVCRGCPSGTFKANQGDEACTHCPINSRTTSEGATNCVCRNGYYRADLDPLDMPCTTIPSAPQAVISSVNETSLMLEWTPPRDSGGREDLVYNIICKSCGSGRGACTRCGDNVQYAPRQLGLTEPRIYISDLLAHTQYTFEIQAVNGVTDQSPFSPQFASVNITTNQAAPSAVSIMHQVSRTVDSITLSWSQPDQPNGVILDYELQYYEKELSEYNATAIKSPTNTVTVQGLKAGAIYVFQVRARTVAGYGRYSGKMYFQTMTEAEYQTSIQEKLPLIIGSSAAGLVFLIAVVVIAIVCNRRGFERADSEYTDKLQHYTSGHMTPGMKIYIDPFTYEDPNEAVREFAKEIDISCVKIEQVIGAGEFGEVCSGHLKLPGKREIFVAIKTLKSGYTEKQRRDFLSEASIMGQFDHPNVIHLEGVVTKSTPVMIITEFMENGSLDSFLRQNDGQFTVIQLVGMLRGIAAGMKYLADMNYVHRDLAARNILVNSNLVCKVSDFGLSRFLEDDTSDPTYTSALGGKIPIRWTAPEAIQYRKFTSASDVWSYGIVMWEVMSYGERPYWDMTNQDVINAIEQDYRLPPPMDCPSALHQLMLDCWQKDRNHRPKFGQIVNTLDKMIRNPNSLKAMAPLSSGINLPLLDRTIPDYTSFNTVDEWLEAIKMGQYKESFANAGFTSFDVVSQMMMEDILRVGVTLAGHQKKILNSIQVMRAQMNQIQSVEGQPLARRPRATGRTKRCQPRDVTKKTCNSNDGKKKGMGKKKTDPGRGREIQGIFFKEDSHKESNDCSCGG
To be noted: at 0.1 µM.

Experiment [11] addresses T2, Ephrin type-B receptor 2 (Homo sapiens). To be noted: at 1 µM.
The target in experiment [12] is T3, Ephrin type-B receptor 3 (Homo sapiens) (UniProt P54753).
T3 sequence (whole entry): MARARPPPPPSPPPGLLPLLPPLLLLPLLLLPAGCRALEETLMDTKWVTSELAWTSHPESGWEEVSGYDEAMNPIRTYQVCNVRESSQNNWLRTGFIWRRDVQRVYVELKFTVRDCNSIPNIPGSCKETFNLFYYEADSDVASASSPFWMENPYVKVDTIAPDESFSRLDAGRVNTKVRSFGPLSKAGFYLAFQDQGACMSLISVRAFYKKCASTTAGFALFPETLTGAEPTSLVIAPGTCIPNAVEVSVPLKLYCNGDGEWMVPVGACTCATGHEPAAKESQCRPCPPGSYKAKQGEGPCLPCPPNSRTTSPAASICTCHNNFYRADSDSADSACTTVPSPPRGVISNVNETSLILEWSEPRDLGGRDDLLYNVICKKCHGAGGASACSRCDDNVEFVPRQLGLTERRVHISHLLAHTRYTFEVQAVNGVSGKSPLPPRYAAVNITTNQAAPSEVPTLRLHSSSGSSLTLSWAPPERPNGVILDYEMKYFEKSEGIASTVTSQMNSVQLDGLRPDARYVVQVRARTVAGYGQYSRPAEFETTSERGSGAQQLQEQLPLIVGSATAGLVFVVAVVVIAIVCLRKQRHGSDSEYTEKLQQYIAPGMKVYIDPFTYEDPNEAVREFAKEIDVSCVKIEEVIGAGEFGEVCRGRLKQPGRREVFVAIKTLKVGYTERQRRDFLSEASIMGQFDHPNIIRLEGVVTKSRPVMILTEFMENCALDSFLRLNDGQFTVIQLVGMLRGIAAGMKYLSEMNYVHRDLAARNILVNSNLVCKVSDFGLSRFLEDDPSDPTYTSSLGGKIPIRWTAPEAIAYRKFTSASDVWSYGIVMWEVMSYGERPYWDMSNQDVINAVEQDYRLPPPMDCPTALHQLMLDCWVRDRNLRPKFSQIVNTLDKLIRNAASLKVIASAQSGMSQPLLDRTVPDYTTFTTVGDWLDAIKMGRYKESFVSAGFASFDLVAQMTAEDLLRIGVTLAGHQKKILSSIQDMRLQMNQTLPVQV
To be noted: at 0.1 µM.

Experiment [13] deals with T3, Ephrin type-B receptor 3 (Homo sapiens). To be noted: at 1 µM.
The target of experiment [14] is T4, Ephrin type-B receptor 4 (Homo sapiens) (UniProt P54760).
T4 sequence (whole entry): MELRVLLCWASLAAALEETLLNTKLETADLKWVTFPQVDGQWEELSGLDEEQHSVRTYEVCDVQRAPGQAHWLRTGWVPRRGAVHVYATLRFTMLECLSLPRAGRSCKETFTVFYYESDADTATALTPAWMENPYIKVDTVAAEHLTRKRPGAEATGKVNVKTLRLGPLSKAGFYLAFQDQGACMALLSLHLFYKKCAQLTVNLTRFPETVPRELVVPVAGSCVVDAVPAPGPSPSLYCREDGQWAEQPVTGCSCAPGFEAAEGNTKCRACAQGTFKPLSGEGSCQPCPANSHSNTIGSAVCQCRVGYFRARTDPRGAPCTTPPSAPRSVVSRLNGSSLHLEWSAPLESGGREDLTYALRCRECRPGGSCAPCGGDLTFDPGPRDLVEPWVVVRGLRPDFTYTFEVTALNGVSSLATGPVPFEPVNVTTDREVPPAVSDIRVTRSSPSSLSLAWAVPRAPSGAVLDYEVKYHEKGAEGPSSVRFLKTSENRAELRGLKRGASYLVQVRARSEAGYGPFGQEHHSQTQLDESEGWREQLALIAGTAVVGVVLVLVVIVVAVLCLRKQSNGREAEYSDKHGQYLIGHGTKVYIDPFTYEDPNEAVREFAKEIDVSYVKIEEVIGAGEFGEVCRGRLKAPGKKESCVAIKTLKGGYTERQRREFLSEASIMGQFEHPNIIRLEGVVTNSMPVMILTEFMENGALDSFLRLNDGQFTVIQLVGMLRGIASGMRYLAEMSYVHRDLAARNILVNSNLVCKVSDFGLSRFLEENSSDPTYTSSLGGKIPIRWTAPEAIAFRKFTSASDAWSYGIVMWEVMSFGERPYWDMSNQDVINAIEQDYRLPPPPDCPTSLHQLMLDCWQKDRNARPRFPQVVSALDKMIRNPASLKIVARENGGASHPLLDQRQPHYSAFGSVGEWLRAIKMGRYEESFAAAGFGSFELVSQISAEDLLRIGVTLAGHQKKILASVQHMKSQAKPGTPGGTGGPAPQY
To be noted: at 0.1 µM.

Experiment [15] addresses T4, Ephrin type-B receptor 4 (Homo sapiens). Particulars: at 1 µM.
Experiment [16] has as its target Receptor tyrosine-protein kinase erbB-2 (Homo sapiens) (UniProt P04626). Particulars: at 0.1 µM.
The target is the same in experiment [17]. To be noted: at 1 µM.
The target in experiment [18] is Receptor tyrosine-protein kinase erbB-4 (Homo sapiens) (UniProt Q15303). Particulars: at 0.1 µM.
The target is the same in experiment [19]. To be noted: at 1 µM.
Experiment [20] has as its target Tyrosine-protein kinase Fer (Homo sapiens) (UniProt P16591). Particulars: at 0.1 µM.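 Further: reported figures are averaged percent inhibition of FER.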

Chain of Receptor tyrosine-protein kinase erbB-2 (Homo sapiens) (P04626 whole entry): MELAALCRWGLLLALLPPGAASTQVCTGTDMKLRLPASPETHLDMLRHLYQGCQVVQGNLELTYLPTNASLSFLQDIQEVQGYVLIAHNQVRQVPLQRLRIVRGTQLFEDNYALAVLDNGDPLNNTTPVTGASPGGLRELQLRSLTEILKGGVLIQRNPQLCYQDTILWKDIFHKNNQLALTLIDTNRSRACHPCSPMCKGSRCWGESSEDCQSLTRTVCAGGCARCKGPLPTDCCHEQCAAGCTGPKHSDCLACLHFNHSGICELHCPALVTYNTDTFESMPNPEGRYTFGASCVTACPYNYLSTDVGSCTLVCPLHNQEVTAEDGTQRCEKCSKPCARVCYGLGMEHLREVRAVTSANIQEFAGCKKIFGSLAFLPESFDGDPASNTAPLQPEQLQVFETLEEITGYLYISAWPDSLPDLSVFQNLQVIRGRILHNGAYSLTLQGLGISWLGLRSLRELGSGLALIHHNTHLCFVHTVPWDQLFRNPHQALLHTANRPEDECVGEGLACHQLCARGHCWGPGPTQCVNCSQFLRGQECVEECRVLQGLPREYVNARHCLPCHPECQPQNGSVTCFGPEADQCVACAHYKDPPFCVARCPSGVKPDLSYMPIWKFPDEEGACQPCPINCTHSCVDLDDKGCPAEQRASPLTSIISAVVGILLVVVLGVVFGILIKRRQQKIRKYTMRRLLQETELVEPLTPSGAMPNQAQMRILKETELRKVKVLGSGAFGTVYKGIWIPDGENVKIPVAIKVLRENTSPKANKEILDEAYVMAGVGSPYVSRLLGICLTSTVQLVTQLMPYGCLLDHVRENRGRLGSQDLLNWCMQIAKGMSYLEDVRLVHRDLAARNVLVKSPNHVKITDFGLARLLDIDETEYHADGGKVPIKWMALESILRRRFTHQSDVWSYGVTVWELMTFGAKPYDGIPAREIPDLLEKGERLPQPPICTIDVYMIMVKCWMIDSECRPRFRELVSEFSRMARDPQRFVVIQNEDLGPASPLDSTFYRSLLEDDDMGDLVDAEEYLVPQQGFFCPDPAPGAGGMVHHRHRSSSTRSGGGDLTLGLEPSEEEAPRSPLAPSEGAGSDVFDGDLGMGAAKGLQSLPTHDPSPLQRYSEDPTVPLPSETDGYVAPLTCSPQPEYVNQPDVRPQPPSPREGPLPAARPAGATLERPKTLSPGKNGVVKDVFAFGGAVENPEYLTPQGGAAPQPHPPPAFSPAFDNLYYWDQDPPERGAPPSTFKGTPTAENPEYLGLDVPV
Chain of Ephrin type-A receptor 4 (Homo sapiens) (P54764 whole entry): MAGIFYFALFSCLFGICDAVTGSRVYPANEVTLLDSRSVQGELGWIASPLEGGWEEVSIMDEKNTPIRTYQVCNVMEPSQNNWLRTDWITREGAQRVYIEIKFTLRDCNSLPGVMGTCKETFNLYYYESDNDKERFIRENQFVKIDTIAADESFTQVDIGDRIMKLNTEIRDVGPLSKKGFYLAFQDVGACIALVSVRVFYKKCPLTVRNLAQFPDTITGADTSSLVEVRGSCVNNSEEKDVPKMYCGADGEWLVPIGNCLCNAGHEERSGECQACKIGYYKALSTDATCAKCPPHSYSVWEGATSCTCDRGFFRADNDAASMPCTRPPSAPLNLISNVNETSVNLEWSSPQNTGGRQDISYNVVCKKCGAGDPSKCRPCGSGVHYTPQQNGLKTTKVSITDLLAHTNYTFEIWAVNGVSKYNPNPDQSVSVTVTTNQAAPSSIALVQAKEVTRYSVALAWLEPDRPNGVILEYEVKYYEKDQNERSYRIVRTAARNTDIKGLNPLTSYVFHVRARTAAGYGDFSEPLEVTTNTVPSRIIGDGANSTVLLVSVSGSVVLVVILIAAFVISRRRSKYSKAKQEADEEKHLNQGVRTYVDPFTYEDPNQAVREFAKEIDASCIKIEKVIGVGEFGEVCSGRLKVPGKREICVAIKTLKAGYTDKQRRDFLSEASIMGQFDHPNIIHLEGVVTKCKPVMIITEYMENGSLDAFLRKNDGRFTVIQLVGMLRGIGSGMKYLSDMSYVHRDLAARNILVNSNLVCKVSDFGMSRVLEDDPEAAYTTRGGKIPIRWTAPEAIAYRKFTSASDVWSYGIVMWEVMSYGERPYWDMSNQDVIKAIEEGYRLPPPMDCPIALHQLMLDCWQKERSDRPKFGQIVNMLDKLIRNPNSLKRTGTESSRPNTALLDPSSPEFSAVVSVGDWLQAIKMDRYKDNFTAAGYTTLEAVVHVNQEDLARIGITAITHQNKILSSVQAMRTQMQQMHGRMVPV
Chain of Ephrin type-A receptor 2 (Homo sapiens) (P29317 whole entry): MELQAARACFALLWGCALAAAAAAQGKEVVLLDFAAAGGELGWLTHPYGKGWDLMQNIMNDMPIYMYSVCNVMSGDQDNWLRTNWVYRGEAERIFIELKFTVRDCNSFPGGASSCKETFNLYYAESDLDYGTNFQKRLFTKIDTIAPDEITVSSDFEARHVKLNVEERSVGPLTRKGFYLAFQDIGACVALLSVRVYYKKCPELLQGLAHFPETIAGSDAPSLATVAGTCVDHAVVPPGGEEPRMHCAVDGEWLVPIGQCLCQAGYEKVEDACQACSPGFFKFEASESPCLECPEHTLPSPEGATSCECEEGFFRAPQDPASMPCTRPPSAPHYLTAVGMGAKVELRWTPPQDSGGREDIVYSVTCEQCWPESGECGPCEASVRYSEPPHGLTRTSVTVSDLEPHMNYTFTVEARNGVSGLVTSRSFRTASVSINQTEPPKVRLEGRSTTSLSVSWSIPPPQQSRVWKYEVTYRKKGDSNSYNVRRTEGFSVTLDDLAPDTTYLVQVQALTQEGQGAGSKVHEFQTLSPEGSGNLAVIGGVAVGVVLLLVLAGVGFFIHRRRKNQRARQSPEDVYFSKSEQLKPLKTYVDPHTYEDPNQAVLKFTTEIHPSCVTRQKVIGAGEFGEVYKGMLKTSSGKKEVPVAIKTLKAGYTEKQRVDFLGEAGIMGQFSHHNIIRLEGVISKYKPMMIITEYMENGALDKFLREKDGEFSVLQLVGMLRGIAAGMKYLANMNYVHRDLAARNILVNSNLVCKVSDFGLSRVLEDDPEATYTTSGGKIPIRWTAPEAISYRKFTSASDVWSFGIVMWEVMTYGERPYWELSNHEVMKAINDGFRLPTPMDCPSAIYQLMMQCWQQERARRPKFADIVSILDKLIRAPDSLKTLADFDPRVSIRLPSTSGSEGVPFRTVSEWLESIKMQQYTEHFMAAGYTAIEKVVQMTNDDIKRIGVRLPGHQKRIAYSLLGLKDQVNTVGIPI
Chain of Epidermal growth factor receptor (Homo sapiens), P00533 [L858R,T790M] (P00533 whole entry T790M/L858R, looked up): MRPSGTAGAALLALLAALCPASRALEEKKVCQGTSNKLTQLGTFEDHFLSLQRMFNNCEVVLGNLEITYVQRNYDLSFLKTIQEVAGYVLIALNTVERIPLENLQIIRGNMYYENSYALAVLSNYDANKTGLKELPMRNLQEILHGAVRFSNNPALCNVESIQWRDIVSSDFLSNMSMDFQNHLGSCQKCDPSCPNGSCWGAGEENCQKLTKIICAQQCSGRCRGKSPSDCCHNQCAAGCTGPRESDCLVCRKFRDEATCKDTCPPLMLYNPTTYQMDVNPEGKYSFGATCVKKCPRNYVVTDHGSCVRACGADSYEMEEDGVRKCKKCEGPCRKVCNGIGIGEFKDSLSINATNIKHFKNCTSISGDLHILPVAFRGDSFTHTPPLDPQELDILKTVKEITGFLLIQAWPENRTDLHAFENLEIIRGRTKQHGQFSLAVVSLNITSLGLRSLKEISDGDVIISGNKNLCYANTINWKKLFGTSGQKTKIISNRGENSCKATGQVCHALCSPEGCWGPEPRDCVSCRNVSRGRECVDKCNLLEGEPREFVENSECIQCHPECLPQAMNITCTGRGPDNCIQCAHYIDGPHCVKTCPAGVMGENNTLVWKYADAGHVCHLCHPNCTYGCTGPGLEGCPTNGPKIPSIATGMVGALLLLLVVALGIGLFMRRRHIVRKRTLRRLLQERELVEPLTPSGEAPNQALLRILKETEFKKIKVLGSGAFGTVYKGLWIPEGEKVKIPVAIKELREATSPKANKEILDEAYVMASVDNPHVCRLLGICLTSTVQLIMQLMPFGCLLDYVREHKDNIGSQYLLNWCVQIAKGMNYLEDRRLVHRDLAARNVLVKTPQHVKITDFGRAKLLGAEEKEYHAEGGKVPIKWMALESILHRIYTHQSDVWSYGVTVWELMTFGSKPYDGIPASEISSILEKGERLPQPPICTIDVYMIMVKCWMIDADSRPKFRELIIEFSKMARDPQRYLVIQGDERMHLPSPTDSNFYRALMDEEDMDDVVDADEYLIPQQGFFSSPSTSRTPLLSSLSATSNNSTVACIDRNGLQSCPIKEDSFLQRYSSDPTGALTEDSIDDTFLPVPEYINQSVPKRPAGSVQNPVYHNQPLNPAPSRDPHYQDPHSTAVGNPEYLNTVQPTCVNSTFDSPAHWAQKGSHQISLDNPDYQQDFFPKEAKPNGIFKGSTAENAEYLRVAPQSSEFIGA

With `CCc1ccc(Oc2nccc(-c3c(-c4ccc(F)cc4)ncn3C3CCNCC3)n2)cc1`, the inhibition is 4.64% in experiment [1]; 0.15% in experiment [2]; 8.07% in experiment [3]; 0.72% in experiment [4]; -0.17% in experiment [5]; 4.68% in [6]. The inhibition in experiment [7] was 4.67%; in experiment [8] it was 9.41%; in [9], 10.6%; in experiment [10] it was 4.76%; in [11], 9.06%; in experiment [12], 4.55%. Besides, the inhibition was determined as 4.56% in [13]; 1.97% in [14]; 3.15% in experiment [15]; 1.55% in experiment [16]; 7.71% in experiment [17]; 7.62% in experiment [18]. Further, the values for the inhibition in [19] and in experiment [20] were 11.6% and -1.66%, respectively.
As for `CCC(=O)Nc1ccc(C)c(-c2ccc(C(=O)NCC3CC3)cc2)c1`, the inhibition in [1] was 2.33%; in experiment [2], -0.94%; in experiment [3] it was 3.59%; in [4], -1.79%; in [5] it was -2.2%; in experiment [6] it was 1.95%. Further, the inhibition in [7] came to 4.02%; in [8] it was 6.75%; in experiment [9], 8.5%; in experiment [10], 6.82%; in [11], 7.83%; in experiment [12] it was 2.63%. Besides, the inhibition came to 4.65% in experiment [13]; 0.55% in experiment [14]; 1.51% in experiment [15]; 2.99% in experiment [16]; 3.96% in [17]; 9.79% in experiment [18]. The inhibition in experiment [19] is 13.9%; in experiment [20] it was -0.76%.
Consider `Fc1ccc(-c2ncn(C3CCNCC3)c2-c2ccnc(Oc3ccc(Oc4ccccc4)cc3)n2)cc1`, for which the inhibition was found to be 4.11% in experiment [1]; 1.7% in [2]; 6.06% in experiment [3]; 1.86% in experiment [4]; 1.01% in experiment [5]; 2.44% in experiment [6]. Moreover, the inhibition in experiment [7] was 4.03%; in experiment [8], 6.9%; in [9] it was 7.87%; in experiment [10], 7.52%; in experiment [11], 7.3%; in experiment [12] it was 4.75%. The inhibition is 2.76% in experiment [13]; 2.74% in experiment [14]; 2.19% in [15]; 3.95% in experiment [16]; 2.11% in experiment [17]; 6.47% in experiment [18]. The inhibition in [19] is 9.01%; in [20] it was 1.51%.
